MITF act: activators of MITF-driven TRPM1 promoter activity in SK-MEL-5 cells; SK-MEL-5 TRPM1-promoter luciferase, 24 h; % of positive control, neutral wells = 0; activation, % at 12.5 µM; hit rate 0.75% among 300,000; AID 588334;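 active = mean activation of at least 80% with every replicate also reaching 80%; inconclusive = mean reaches 80% but some replicate falls short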
Wnt act: Wnt/beta-catenin pathway activation | Wnt/beta-catenin reporter cell assay, activator, plate reader | activation, % at 9.35 µM | hit rate 1.2% among 300,000; in the data active = activation above about 30%, passing the limit was not always enough; inconclusive = no clear call, values can overlap the other calls
HSF1 inh: HSF1 inhibition; NIH3T3-HGL HSE-luciferase, MG132-induced, luminescence 8 h; active compounds read low; activity change, negative = inhibition, % at 7.5 µM (by protocol); hit rate 0.77% among 300,000;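 active = more than half of replicate wells show activity change below -50%, luminescence cut by over half; inconclusive = some wells, but at most half, below -50%; inactive = no replicate well below -50%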;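 also: luciferase reports HSF-1 transcriptional activity via heat shock element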
esBAF inh: inhibitors of esBAF chromatin remodeling in mouse ES cells; reporter increase, % at 12.5 µM; Bmi1-luciferase knock-in reporter, 24 h; 100% = twice the neutral-well signal; AID 602393; hit rate 2% among 350,000; in the data active = activation above about 40%; inconclusive = no clear call, values can overlap the other calls;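 also: a rise in the Bmi1 reporter signal indicates esBAF inhibition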
HSF1 activator: increases HSF-1 driven luciferase reporter signal; NIH3T3-HGL HSF-1 luciferase reporter, MG132, 8 h; 100% = twice DMSO control signal; activation, % at 9 µM; hit rate 1.7% among 300,000; AID 504408;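 active = mean replicate activation of at least 50% with a set share of replicates each reaching 50%; inconclusive = only one of those two conditions met; inactive = mean below 50% and too few replicates reaching it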
Of the large screens only hits and unclear results are named; the others gave an inactive call. Compounds with a hit are over-represented: about 3.9% of the library has one in this group of screens.

COc1ccc(/C(N)=N/OC(=O)CSc2ccc(C)cc2)cc1OC	HSF1 activator 57 (no result: Wnt act, esBAF inh)
COCC#Cc1ccc2c(c1)O[C@H](CN(C)C(=O)C1CCC1)[C@H](C)CN([C@H](C)CO)S2(=O)=O	none (no result: MITF act, Wnt act, HSF1 inh, HSF1 activator)
CC(C)(C)C(=O)COC(=O)c1cccc(NC(=O)c2ccco2)c1	none
COc1ccc(-c2cn3cccc(C)c3n2)cc1F	MITF act 92, Wnt act 33 (no result: esBAF inh)
Cc1nc(-c2ccc(NC(=O)c3ccco3)cc2)cs1	HSF1 inh inconclusive
COc1cc(/C=N/NC(=Nc2ccc(C)cc2)c2nc3ccccc3s2)ccc1O	HSF1 inh -73 (no result: Wnt act)
C[n+]1ccccc1/C=C/c1ccc2ncccc2c1	esBAF inh 71 (no result: MITF act)
CC(=O)c1ccc(OCc2cc(C(=O)N(C)C(C)c3ccon3)no2)cc1 (stereo unspecified)	none
COc1ccccc1-c1cc(C(F)(F)F)nc(S(=O)(=O)CCCC(=O)NCc2ccc(F)cc2)n1	HSF1 inh -80 (no result: esBAF inh)
CCC(=O)N1CCN(c2ccc(NC(=O)COc3ccc(C)cc3C)cc2)CC1	HSF1 activator 110
CN(C)c1ccnc2sc3c(NCC(O)CO)ncnc3c12 (stereo unspecified)	none (no result: esBAF inh)
O=C1CCCCC1C(=O)c1cn(-c2ccc(Cl)c(Cl)c2)nn1 (stereo unspecified)	esBAF inh 63
CN(C)CC(=O)NC[C@H]1N[C@@H](CO)[C@H]1c1ccc(-c2cccc(C#N)c2)cc1	none (no result: MITF act, Wnt act, HSF1 inh, HSF1 activator)
CC1(C)CC(=O)c2ccc(OCc3ccc([N+](=O)[O-])cc3)cc2O1	HSF1 activator 70 (no result: MITF act, esBAF inh)
O=C(C[C@H]1CC[C@@H]2[C@H](COC[C@@H](O)CN2S(=O)(=O)c2ccccc2)O1)Nc1ccccc1	none (no result: MITF act, Wnt act, HSF1 inh, HSF1 activator)
COC(=O)CSc1nnc(SCc2ccc(Cl)cc2)s1	none (no result: Wnt act)
Nc1c(-c2ccccc2)cnn1-c1ccccc1	none
CC(C)Cc1cc(C(=O)Nc2c(F)cc(F)cc2Br)no1	none
CC1(C)Cc2c(sc3nc(-c4ccccc4)n(N)c(=O)c23)CO1	esBAF inh 42.6 (no result: Wnt act)
Cc1ccc(-c2nn(-c3ccccc3)cc2CO)o1	esBAF inh 46.2 (no result: Wnt act)
C[C@@H]1CN([C@@H](C)CO)S(=O)(=O)c2ccc(-c3ccccc3F)cc2O[C@@H]1CN(C)Cc1ccncc1	none (no result: MITF act, Wnt act, HSF1 inh, HSF1 activator)
COC(=O)c1cnc(SCC(=O)c2ccccc2)n1C	Wnt act 32
C[C@H](O)C#Cc1cnc2c(c1)C(=O)N([C@@H](C)CO)C[C@H](C)[C@@H](CN(C)C(=O)Nc1ccc(C(F)(F)F)cc1)O2	none (no result: MITF act, Wnt act, HSF1 inh, HSF1 activator)
CCCNC(=O)C[C@H]1CC[C@H]2[C@H](COc3ccc(NC(=O)C4CCOCC4)cc3C(=O)N2C)O1	none (no result: MITF act, Wnt act, HSF1 inh, HSF1 activator)
Cc1ccccc1OCC(=O)NC1=NCCS1	esBAF inh 44 (no result: MITF act, Wnt act)
CC(C)C#Cc1ccc2c(c1)O[C@H](CN(C)C(=O)c1ccncc1)[C@H](C)CN([C@@H](C)CO)S2(=O)=O	none (no result: MITF act, Wnt act, HSF1 inh, HSF1 activator)
Cc1ccc(S(=O)(=O)Nc2ccc3c(c2)C(=O)N([C@@H](C)CO)C[C@H](C)[C@@H](CN(C)Cc2ccc(C(=O)O)cc2)O3)cc1	none (no result: MITF act, Wnt act, HSF1 inh, HSF1 activator)
CC(OC(=O)c1ccc(Cl)cc1)C(=O)NCc1ccc2c(c1)OCO2 (stereo unspecified)	none (no result: HSF1 inh, HSF1 activator)
Cc1[nH]c2ccccc2c(=O)c1CN(C)Cc1ccccc1	esBAF inh 57
O=C(Nc1cccc(NC(=O)c2ccccc2Cl)c1)c1ccc([N+](=O)[O-])o1	HSF1 activator 97
O=C(Nc1nnc(S(=O)(=O)N2CCOCC2)s1)c1cccc(F)c1	esBAF inh 58.1 (no result: MITF act)
O=C(NC1CC1)c1sc2cc(Cl)ccc2c1Cl	MITF act 111, esBAF inh 44
CC(=O)Nc1cccc2c1Cc1cc([N+](=O)[O-])ccc1-2	none (no result: HSF1 inh, esBAF inh, HSF1 activator)
O/N=C/c1ccc(OCc2ccccc2F)c(Cl)c1	HSF1 activator 84 (no result: Wnt act, esBAF inh)
CCCC[C@@H](CNC)NC[C@H](Cc1ccc(O)cc1)NCCc1ccc(OCC)cc1	HSF1 inh -80
O=C(NC(=S)Nc1ccc2c(c1)OCO2)c1ccccc1	HSF1 activator 57 (no result: Wnt act)
COc1ccc(/C(N)=C/C(=O)C(C)(C)C)cc1	esBAF inh 58.1 (no result: Wnt act)
CC1CCN(C(=O)CSc2nc3ccccc3[nH]2)CC1	MITF act inconclusive, esBAF inh 51
Cc1cc(N/N=C/c2ccccc2O)c2ccccc2n1	none (no result: MITF act)
O=C(N/N=C/c1ccccn1)c1cc([N+](=O)[O-])cc([N+](=O)[O-])c1	none
C[C@@H]1CCCCO[C@@H](CN(C)Cc2ccc(C(F)(F)F)cc2)[C@H](C)CN([C@H](C)CO)C(=O)c2cc(NS(=O)(=O)c3cccs3)ccc2O1	none (no result: MITF act, Wnt act, HSF1 inh, HSF1 activator)
CCOC(=O)c1c(C)n(CC)c2c1cc(O)c1ccccc12	none
CC(C)CCN(C(=O)CNC(=O)c1cccs1)C(C(=O)NC1CCCCC1)c1cccnc1 (stereo unspecified)	HSF1 inh -70
COc1ccc(C(=O)Cn2nnc(-c3ccccc3F)n2)cc1	none
COc1ccccc1-c1ccc([C@H]2[C@@H](CO)N(C(=O)NC3CCCCC3)[C@H]2C#N)cc1	esBAF inh 59.4 (no result: MITF act, Wnt act, HSF1 inh, HSF1 activator)
CCOC(=O)c1cccc(NC(=O)CCS(=O)(=O)c2ccc(Br)s2)c1	HSF1 inh -92 (no result: MITF act)
COc1ccc2c(C)cc(=O)oc2c1	none (no result: HSF1 inh, HSF1 activator)
O=C(C[C@@H]1CC[C@H](NC(=O)C2CCOCC2)[C@@H](CO)O1)Nc1nccs1	none (no result: MITF act, Wnt act, HSF1 inh, HSF1 activator)
C[C@H]1CN([C@@H](C)CO)C(=O)c2cccc(NS(=O)(=O)c3ccc(Cl)cc3)c2O[C@H]1CN(C)S(C)(=O)=O	none (no result: MITF act, Wnt act, HSF1 inh, HSF1 activator)
COc1cc(SC)ccc1C(=O)Nc1ccc(OCC(=O)N2CCOCC2)cc1	MITF act 82.5
CN1CCN(C(=O)c2cc(COc3ccccc3)on2)[C@@H](c2ccccc2)C1	MITF act 91, Wnt act 42, esBAF inh 64
COc1ccc(N=C2C(=Nc3ccc(OC)cc3)N(c3ccc(N(C)C)cc3)C(=S)N2c2ccc(OC)cc2)cc1	HSF1 activator 63 (no result: esBAF inh)
CCS(=O)(=O)NCC[C@@H]1CC[C@@H](NS(=O)(=O)c2cccc(Cl)c2)[C@H](CO)O1	none (no result: MITF act, Wnt act, HSF1 inh, HSF1 activator)
O=[N+]([O-])c1ccc(SCc2ccncc2)nc1	none
Cn1ncc([N+](=O)[O-])c1C(=O)Nc1ccc(-c2nc3ccccc3o2)cc1	HSF1 activator 56 (no result: esBAF inh)
O=C(Nc1ccccc1Cl)c1ccc(C(=O)Nc2ccccc2Cl)cc1	none (no result: esBAF inh)
COc1ccc([N+](=O)[O-])cc1NCc1ccccc1	none
Cc1ccc(-c2ccc(CCC(=O)O)n2NC(=O)c2ccc([N+](=O)[O-])cc2)cc1	Wnt act 53.5
CCCN1[C@@H]2Cn3c(ccc(C4=CCCCC4)c3=O)[C@H]1[C@@H](C(=O)N1CCc3ccccc3C1)[C@@H]2CO	none (no result: MITF act, Wnt act, HSF1 inh, HSF1 activator)
CCCN(C)C[C@H]1Oc2cc(C#CCC3CCCC3)ccc2S(=O)(=O)N([C@@H](C)CO)C[C@H]1C	none (no result: MITF act, Wnt act, HSF1 inh, HSF1 activator)
Oc1ccc(-c2cn3c(n2)SCC3)cc1	none (no result: Wnt act)
CCn1c(CCc2ccccc2)nc2ccccc21	esBAF inh 42 (no result: MITF act)
COc1cccc(NC(=O)/C=C/c2ccco2)c1	Wnt act 68 (no result: esBAF inh)
